“And” between values parts separate entries of the source, which are not always exact repeats. Equal entries are not always repeated. Results filed as inconclusive are left out. Entries that show only a call come without a potency. Values without a mark were called inactive. The source made the active and inactive calls. Calls follow the shape of the dose curve; as a rule, active = well fitted curve in the direction sought with a large enough effect in the repeat runs; inconclusive = weak or mixed curves; inactive = no such curve, though single readings can be large; an effect the other way counts as inactive or inconclusive.
Assay: qHTS assay to identify small molecule antagonists of the thyroid receptor (TR) signaling pathway - cell viability counter screen (AID 743064); also: nearly all actives have a fitted effect of over 50% in size
Settings: GH3.TRE-Luc viability, CellTiter-Fluor, 24 h; series mostly up to 70.3 µM; activity change, negative = cytotoxic: at the top concentration
Method in brief: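 Fluorescence from CellTiter-Fluor, added after 23.5 h exposure at 37 °C, reported viability of GH3.TRE-Luc cells co-treated with compound and 1 nM T3. Measured in the same wells as the luciferase TR readout.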
Potency is read from the fitted curve at half-maximal effect.

| Structure (SMILES) | Potency |
| --- | --- |
| CCNc1nc(Cl)nc(NCC)n1 | inactive |
| CCCCn1cc[n+](C)c1 | inactive |
| CCCCCCCCCCCCCC[P+](CCCCCC)(CCCCCC)CCCCCC | 6.14 µM (active) and 5.49 µM (active) and 3.06 µM (active) |
| O=C(O)C(Cl)(Cl)Cl | inactive |
| Nc1ccc(-c2ccc(N)cc2)cc1 | inactive |
| CC(=O)[O][Hg][c]1ccccc1 | 596 nM (active) and 241 nM (active) and 386 nM (active) |
| CCOP(=S)(OCC)Oc1ccc2c(C)c(Cl)c(=O)oc2c1 | inactive |
| C1CCC(NC2CCCCC2)CC1 | inactive |
| O=C(O)CC(O)(CC(=O)O)C(=O)O | inactive |
| Cc1cc(Cl)ccc1N | inactive |
| C[C@]12CCC(=O)C=C1CC[C@@H]1[C@@H]2CC[C@]2(C)C(=O)CC[C@@H]12 | inactive |
| OCCOc1ccccc1 | inactive |
| COc1ccc(N)cc1 | inactive |
| O=C(O)c1nc(Cl)ccc1Cl | inactive |
| CCCC[n+]1cccc(C)c1 | inactive |
| CCCC[N+]1(C)CCCC1 | inactive |

| Structure (SMILES) | Potency |
| --- | --- |
| COc1ccccc1N | inactive |
| O=[N+]([O-])c1ccccc1O | inactive |
| CCCC[n+]1ccccc1 | inactive |
| CCCCn1cc[n+](C)c1C | inactive |
| Cc1cc(Cl)ccc1OCC(=O)O | inactive |
| CC(Cl)(Cl)C(=O)O | inactive |
| O=C(O)CCl | inactive |
| CCCCCCCCCCCCn1cc[n+](C)c1 | 4.4 µM (active) [middle of 6 runs] |
| CCCCCC[n+]1ccccc1 | inactive |
| Nc1ccc(Cl)cc1 | inactive |
| Cc1cc(-c2ccc(N)c(C)c2)ccc1N | inactive |
| O=C(O)C(Cl)Cl | inactive |
| CCC(=O)C(CC(C)N(C)C)(c1ccccc1)c1ccccc1 (stereo not drawn) | 24.4 µM (active) and 27.1 µM (active) and 33 µM (active) |
| Nc1ccc(-c2ccc(N)c(Cl)c2)cc1Cl | 30.8 µM (active) and 18 µM (active) and 30.6 µM (active) |
| COP(=O)(OC)OC=C(Cl)Cl | inactive |
| CCC[N+]1(C)CCCCC1 | inactive |

Assay: qHTS assay to identify small molecule antagonists of the thyroid receptor (TR) signaling pathway (AID 743065); also: nearly all actives have a fitted effect of over 55% in size
Settings: GH3.TRE-Luc, T3-stimulated luciferase inhibition, 23.5 h; series mostly up to 70.3 µM; activity, negative = inhibition: at the top concentration
Method in brief: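 GH3.TRE-Luc rat pituitary cells (two TREs driving luciferase) were dosed with compound, then stimulated with 1 nM T3 (final) for 23.5 h at 37 C. ONE-Glo luminescence was the read-out, with CellTiter-Fluor fluorescence as the cytotoxicity counter-screen.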

| Structure (SMILES) | Potency | activity, negative = inhibition |
| --- | --- | --- |
| CCNc1nc(Cl)nc(NCC)n1 | inactive |  |
| CCCCn1cc[n+](C)c1 | inactive |  |
| CCCCCCCCCCCCCC[P+](CCCCCC)(CCCCCC)CCCCCC | 3.87 µM (active) and 4.36 µM (active) and 2.43 µM (active) |  |
| O=C(O)C(Cl)(Cl)Cl | inactive |  |
| Nc1ccc(-c2ccc(N)cc2)cc1 | inactive |  |
| CC(=O)[O][Hg][c]1ccccc1 | 422 nM (active) and 215 nM (active) and 217 nM (active) |  |
| CCOP(=S)(OCC)Oc1ccc2c(C)c(Cl)c(=O)oc2c1 | inactive |  |
| C1CCC(NC2CCCCC2)CC1 | inactive |  |
| O=C(O)CC(O)(CC(=O)O)C(=O)O | inactive |  |
| Cc1cc(Cl)ccc1N | inactive |  |
| C[C@]12CCC(=O)C=C1CC[C@@H]1[C@@H]2CC[C@]2(C)C(=O)CC[C@@H]12 | 60.1 µM (active) |  |
| OCCOc1ccccc1 | inactive |  |
| COc1ccc(N)cc1 |  | 6.47% [at 95 µM] |
| O=C(O)c1nc(Cl)ccc1Cl | inactive |  |
| CCCC[n+]1cccc(C)c1 | inactive |  |
| CCCC[N+]1(C)CCCC1 | inactive |  |

| Structure (SMILES) | Potency | activity, negative = inhibition |
| --- | --- | --- |
| COc1ccccc1N | inactive |  |
| O=[N+]([O-])c1ccccc1O | inactive |  |
| CCCC[n+]1ccccc1 | inactive |  |
| CCCCn1cc[n+](C)c1C | inactive |  |
| Cc1cc(Cl)ccc1OCC(=O)O | inactive |  |
| CC(Cl)(Cl)C(=O)O | inactive |  |
| O=C(O)CCl | inactive |  |
| CCCCCC[n+]1ccccc1 | inactive |  |
| Nc1ccc(Cl)cc1 | inactive |  |
| Cc1cc(-c2ccc(N)c(C)c2)ccc1N | inactive |  |
| O=C(O)C(Cl)Cl | inactive |  |
| CCC(=O)C(CC(C)N(C)C)(c1ccccc1)c1ccccc1 (stereo not drawn) | 27.4 µM (active) and 30.4 µM (active) and 41.5 µM (active) |  |
| Nc1ccc(-c2ccc(N)c(Cl)c2)cc1Cl | 27.4 µM (active) and 10.1 µM (active) and 17.2 µM (active) |  |
| COP(=O)(OC)OC=C(Cl)Cl | inactive |  |
| CCC[N+]1(C)CCCCC1 | inactive |  |
